Our source for the activity score values is PubChem BioAssay AID1814 (Broad Institute, 2009).

In all, about 300,000 compounds went through this assay and about 22,000 (7.3%) were called active. Inconclusive results (about 2%) are left out. Many of the other results were omitted from the sample, so actives are more common in it than they were. Unmarked numbers belong to inactive results. No stated cut-off is given here; in the data, active means activity score below about -60%; inconclusive means mostly about -28% to -61%; inactive means positive scores.

A short description of this experiment: Activators working through SNCA 5'UTR binding (MLPCN) (AID 1814). Particulars: alpha-synuclein 5'UTR reporter, activators screen; active compounds read low; tested at 7.5 µM.
Turning to `CSc1nc2ccc(NC(=O)c3c(F)cccc3F)cc2s1`, the activity score was -166% (active).

Turning to `O=C(c1cc(COc2ccc(F)cc2F)on1)N1CCOCC1`, the activity score was -124% (active).

In the case of `CCCCC(=O)Nc1ccc2c(c1)OCCO2`, the activity score is -102% (active).

For `CCc1ccccc1NC(=O)c1cc(-c2ccc3c(c2)OCO3)on1`, the activity score is -145% (active).

Regarding `O=C(Nc1ccccc1)c1cc2ccccc2[nH]1`, the activity score is -180% (active).

On to `Cc1ccc(-c2csc(NC(=O)c3cnccn3)n2)cc1C`, for which the activity score is -97.7% (active).

As to `COc1ccccc1CSc1nc2ccccc2[nH]1`, the activity score is -156% (active).

As for `Cn1c(CN2CCOCC2)nc2cc(NC(=O)c3ccc(Cl)cc3)ccc21`, the activity score was -163% (active).

Consider `COc1ccc(OCc2ccc(-c3nc4ccccc4c(=O)n3N)o2)cc1`, for which the activity score is -143% (active).

Turning to `COC(=O)Cc1csc(/N=C/c2c(O)n(-c3cccc(C(F)(F)F)c3)c(=O)c3ccccc23)n1`, the activity score is 81.8%.

On to `CN(C(=O)c1ccccn1)c1nnc(-c2ccccn2)s1`, for which the activity score is -110% (active).

For the compound `O=C(COc1ccccc1)Nc1nonc1NC(=O)COc1ccccc1`, the activity score was -62.2% (active).

For the compound `O=C(NCCNc1ccccc1[N+](=O)[O-])c1ccccc1F`, the activity score is -168% (active).

Turning to `Cn1ccnc1-c1nnn(-c2ccc(F)cc2)n1`, the activity score was -89.8% (active).

In the case of `Cc1cccc(Nc2nc(-c3ccccc3)cs2)n1`, the activity score is -106% (active).

Take `O=C(NCCc1ccccc1)Oc1ccc(Cl)cc1`: the activity score was -107% (active).

`Cc1cccc(NC(=O)NC(=S)NC(=O)c2ccccc2)c1`: the activity score was -62.7% (active).

For `Cc1ccc2c(c1)NCC(C(=O)NC1CCC(C)CC1)O2` (configuration not stated), the activity score was -67.9% (active).

Regarding `CC(=O)Nc1ccc(/C=C/C(=O)c2ccccc2)cc1`, the activity score is -201% (active).

Take `Cc1nn(-c2ccccc2)c(Cl)c1/C=C/C(=O)c1ccc(O)cc1`: the activity score is -125% (active).

As for `O=C(NC1CCCCC1)c1cc(C2CC2)on1`, the activity score was -78% (active).

For the compound `O=C(NCc1ccccn1)c1cc(-c2ccccc2Cl)on1`, the activity score is -99.8% (active).

For the compound `COc1cccc(C(=O)Nc2ccc(NC(=O)c3ccco3)cn2)c1`, the activity score is -135% (active).

For the compound `CC(C)n1c(=O)[nH]c2cc(C(=O)Nc3ccccc3)ccc21`, the activity score was -119% (active).

With `COc1ccccc1/C=N/Nc1nc(C)c(C(C)=O)s1`, the activity score was -154% (active).

Consider `C=C(C)CSc1nnc(-c2ccc(C)cc2)n1N`, for which the activity score is -99.6% (active).

As to `Clc1ccc(-c2nnc(SCc3nc4ccccc4s3)o2)cc1`, the activity score was -162% (active).

In the case of `CCCCSc1nc2ccccc2[nH]1`, the activity score is -86.8% (active).

As to `CCn1c(=O)c2cc(C(=O)Nc3cccc(C(C)=O)c3)sc2c2ccccc21`, the activity score is -66.3% (active).

Take `Brc1ccc(-c2nnc(-c3ccccc3)o2)o1`: the activity score is -63.8% (active).

Consider `CCOc1ccc2cc(C#N)c(SCC(=O)OC)nc2c1`, for which the activity score is -145% (active).

On to `COC(=O)Cc1[nH]n(-c2nc3ccccc3s2)c(=O)c1C(C)=Nc1ccc(OC)cc1`, for which the activity score is 68.9%.

With `CC(C)(C)NC(=O)Cn1nnc(-c2ccccc2Cl)n1`, the activity score was -117% (active).

In the case of `Cc1c(Cl)cccc1NC(=O)Nc1ccc(C(=O)N2CCCC2)cc1`, the activity score is -77.6% (active).

`Cc1cc(=O)n2[nH]c(-c3cccc(Cl)c3)cc2n1`: the activity score was -79% (active).

On to `O=C(NC1CC1)c1ccc(-c2ccccc2)cc1`, for which the activity score was -142% (active).

For the compound `Cc1nc(NC(=O)C2CCCCC2)sc1C`, the activity score was -136% (active).

Regarding `O=C(CSCc1cccs1)N1CCCC1`, the activity score was -80.2% (active).

Consider `COc1cc(OC)cc(C(=O)Nc2ccc(-c3nc4ccccc4o3)c(O)c2)c1`, for which the activity score was -61.8% (active).

In the case of `CCOc1ccc(N2C(=O)CC(N(O)c3ccccc3)C2=O)cc1` (configuration not stated), the activity score was -65% (active).

Take `COC(=O)c1ccc(CSc2ccc3nnc(-c4ccccc4)n3n2)o1`: the activity score is 53.7%.

Turning to `CSc1nc(N(C)NC(=O)c2cccc(C)c2)c2ccccc2n1`, the activity score is 114%.

With `O=C(Nc1ccc2c(c1)OCCO2)c1ccoc1`, the activity score was -84.8% (active).

As for `CCc1ccc2c(c1)C1(NN=C(c3ccccc3)S1)C(=O)N2` (configuration not stated), the activity score is 71.7%.

Consider `S=C(Nc1ccc2c(c1)OCO2)N1CCCC1`, for which the activity score is -93.7% (active).

`COCC1CCCN(Cc2nc(-c3ccc4c(c3)OCO4)no2)C1` (configuration not stated): the activity score is -62.5% (active).

As for `Cc1ccc(OCc2cc(C(=O)N(C)CCc3ccccc3)no2)cc1C`, the activity score was -115% (active).

In the case of `CC(=O)c1cc(C#N)c(SCC(=O)C(C)(C)C)nc1C`, the activity score is -148% (active).

Turning to `COC(=O)c1sc(NC(=O)c2ccc(OC)cc2OC)nc1C`, the activity score is 101%.

As for `Cc1ccccc1-c1n[nH]c(=S)n1/N=C/c1ccc(-c2ccccc2Br)o1`, the activity score is 57.9%.

As for `Cc1ccc(C(=O)Cc2nnc(C)s2)cc1`, the activity score was -98.4% (active).

Consider `CCOc1ccc(C(O)Cc2nc3ccccc3n2C)cc1` (configuration not stated), for which the activity score is -67.7% (active).

As to `Cc1cccc(NC(=O)c2nc(S(=O)(=O)Cc3ccccc3)ncc2Cl)c1`, the activity score is 84.8%.

Turning to `CCc1nonc1NC(=O)c1oc2ccc(Cl)cc2c1C`, the activity score was -90.7% (active).

For the compound `CC(O)c1ccc(OCCN(C)c2ccccn2)cc1` (configuration not stated), the activity score was -143% (active).

Take `COc1cccc(C(=O)Nc2ccc(N3CCCC3)cc2)c1`: the activity score is -189% (active).

With `Cc1ccc(Oc2nc(-c3ccccn3)nc3ccccc23)cc1`, the activity score was -92.6% (active).

For the compound `COc1ccc(C(=O)Nc2ccc3c(c2)OCO3)cc1OC`, the activity score is -100% (active).

For `CCS(=O)(=O)N1Cc2ccccc2CC1C(=O)Nc1nc2ccc(F)cc2s1` (configuration not stated), the activity score is -83.8% (active).

Turning to `COc1cccc2sc(Nc3nc(C)c(C(C)=O)s3)nc12`, the activity score was -179% (active).

For the compound `CCOC(=O)c1ccc(NC(=O)Cc2cccs2)cc1`, the activity score is -126% (active).

In the case of `Oc1ccccc1-c1cc(-c2ccc(Cl)cc2)n[nH]1`, the activity score was -126% (active).

As for `Cc1ccc(N)cc1-n1c(C)ccc1C`, the activity score is -77.6% (active).

Take `NS(=O)(=O)c1ccc(NC(=S)NC(=O)c2cccc(Br)c2)cc1`: the activity score is -61.6% (active).

On to `Cc1nc2sc(C(=O)c3ccccc3)c(N)c2c2c1CCCC2`, for which the activity score is -156% (active).

For `O=C(N/N=C/c1cc2c(cc1Br)OCO2)C1COc2ccccc2O1` (configuration not stated), the activity score was -96.1% (active).

On to `COc1ccc(C(=S)Nc2ccccc2)cc1`, for which the activity score is -134% (active).
